Measles CPE = protection of cells from measles virus | Measles virus-infected cells, CPE protection, absorbance | protection (pct of control), % at 4 µM | 140,000 tested, 1.5% active | AID 841; in the data active = protection mostly above about 24%, no sharp cut-off; inactive = mostly below about 26%
PTPN22 act = increases human PTPN22 phosphatase activity. Q9Y2R2. 96,000 tested, 0.11% active. activation, % at 2 µM. recombinant LYP, DiFMUP fluorescence; 0 = plate median, 100 = signal doubled;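 active = activation at 2 µM above a set limit, the mean plus 5 SD, cut at about 37% in these data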
LYP inh 2 = LYP (human) phosphatase inhibition; Q9Y2R2; recombinant LYP catalytic domain, DiFMUP fluorescence; inhibition, % at 2 µM; 96,000 tested, 0.21% active;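 active = inhibition at 2 µM at or above a set limit, the screen mean plus 3 SD, cut at about 24% in these data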
Of the large screens only hits and unclear results are named; the others gave an inactive call. An excerpt weighted towards active compounds, which were near 1.7% of everything screened.

O=C(O)CSc1nnc(Cn2nnc3ccccc32)n1CCc1ccccc1	Measles CPE 28
O=C(CNC(=O)c1cccs1)NCC(=O)OCc1cccc(Cl)c1	Measles CPE active
Nc1nnc(SCC(=O)Nc2ccc(S(=O)(=O)N3CCOCC3)cc2)s1	LYP inh 2 26
COc1cc(/C=C/C(=O)N(C)c2ccccc2C(=O)O)cc(OC)c1OC	none
C=C(C)c1cccc(C(C)(C)NC(=O)Nc2ccccc2OCC)c1	none (no result: PTPN22 act, LYP inh 2)
COc1ccc(CCN(C(=O)C(F)(F)F)C(C(=O)NC2CCCC2)c2cccs2)cc1OC (stereo not given)	none
CC(C)CSc1nnc(N)s1	none
CCCC(=O)Nc1c(-c2cccs2)c(=O)c2ccccc2n1CC	none
CCOc1ccc2nc(NC(=O)c3cccc(-c4cc5ccccc5oc4=O)c3)sc2c1	none (no result: PTPN22 act, LYP inh 2)
O=C(Nc1ccc2c(c1)OCO2)c1ccc2c(c1)OCO2	none (no result: PTPN22 act, LYP inh 2)
COc1ccc(C(=O)Nc2ccc(/C(C)=N/NC(=O)c3ccccc3O)cc2)cc1OC	Measles CPE 45.3 (no result: PTPN22 act, LYP inh 2)
Cc1cc(C(=O)Nc2c(C)nn(Cc3c(Cl)cccc3Cl)c2C)no1	none
COc1cccc(C(=O)NC2CCSC2=O)c1 (stereo not given)	none
CCCSc1nnc(NC(=O)Nc2ccccc2)s1	none (no result: PTPN22 act, LYP inh 2)
c1ccc(Cn2nnc3c(Nc4ccc5c(c4)OCO5)nc(C4CC4)nc32)cc1	none (no result: PTPN22 act, LYP inh 2)
O=C(CSc1ccccc1C(=O)O)NCc1ccco1	none
CCCCC(=O)NCCc1cc2ccc(OC)cc2[nH]c1=O	none
O=C(NCc1ccccc1)c1cccc(Br)n1	Measles CPE 44 (no result: PTPN22 act, LYP inh 2)
Cc1cc(C(=O)NN=C2C3CC4CC(C3)CC2C4)c2ccccc2n1	none
N/C(=N\c1nc2c(c(=O)[nH]1)CCC2)Nc1ccccc1	Measles CPE 48 (no result: PTPN22 act, LYP inh 2)
Cc1nnc(N2C(=O)c3cccc4cccc(c34)C2=O)s1	none
CC(C)c1ccc(OCC(=O)Nc2ccc(OC(F)(F)F)cc2)cc1	Measles CPE 35 (no result: PTPN22 act, LYP inh 2)
CC(OC(=O)c1ccco1)C(=O)NC1CCCCC1 (stereo not given)	LYP inh 2 28.2
O=C(NC1CCCCC1)NC1CC2CCC(C1)N2C(=O)NC1CCCCC1 (stereo not given)	Measles CPE 25
CCOc1cc(/C=N/NC(N)=O)cc(Br)c1OCC(=O)Nc1cccc2ccccc12	Measles CPE 45
CN(C)CCOc1ccccc1Cc1ccccc1	Measles CPE 44 (no result: PTPN22 act, LYP inh 2)
CCCc1nc2c(=O)n(C)c(=O)[nH]c2n1CCC	none
CC(C)OCCCNC(=O)c1ccc(NC(=O)C2CCCO2)cc1 (stereo not given)	none
Cc1cccc2sc(NNC(=O)c3ccc(S(=O)(=O)N4CCCC(C)C4)cc3)nc12 (stereo not given)	none (no result: PTPN22 act, LYP inh 2)
Cc1ccc2c(c1)N(C(=O)CCC(=O)O)CCO2	Measles CPE 27.8 (no result: PTPN22 act, LYP inh 2)
CC(Oc1ccc(C(=O)c2ccccc2)cc1)C(=O)Nc1ccc(S(N)(=O)=O)cc1 (stereo not given)	none (no result: PTPN22 act, LYP inh 2)
COc1ccccc1N1CCN(C(c2ccccc2Cl)c2nnnn2C(C)(C)C)CC1 (stereo not given)	none
O=C(NCC(c1cccnc1)N1CCN(c2ccc(F)cc2)CC1)c1ccccc1 (stereo not given)	none
Cc1sc(NC(=O)c2sc3nc4c(C)cccc4cc3c2N)c(C#N)c1C	LYP inh 2 56
O=S(=O)(NCc1ccccc1)c1cccc2cccnc12	Measles CPE 43.4
CCOc1cc(C(=O)NCC(C)CN(C)C)cc(OCC)c1OCC (stereo not given)	none
Cc1ccc(-c2nnn(CC(=O)N(c3ccccc3)C(C(=O)NC(C)(C)C)c3cccs3)n2)o1 (stereo not given)	none
CC(=O)NC1CC2CCCC(C1)N2C(=O)Nc1ccccc1 (stereo not given)	LYP inh 2 59.5
O=C(Oc1ccc(-c2cnc3ccccc3n2)cc1)c1cccc([N+](=O)[O-])c1	none
Cc1csc(NC(=O)Cc2nn(C)c(=O)c3ccccc23)n1	none
COc1ccc(Cl)cc1N(CC(=O)Nc1ccccc1C(=O)NCc1ccco1)S(C)(=O)=O	Measles CPE 46
CC(C)CCn1c(S(=O)(=O)O)nc2ccccc21	none
O=C(COc1ccc(Cl)cc1Br)NNC(=O)C(=O)N1CCCCC1	none
COc1ccc(Nc2ccnc(Nc3ccc(OC)cc3)n2)cc1	none (no result: PTPN22 act, LYP inh 2)
COCCn1c(-c2cccc([N+](=O)[O-])c2)nc2c1c(=O)[nH]c(=O)n2Cc1ccccc1	Measles CPE 27.2 (no result: PTPN22 act, LYP inh 2)
O=C1C(Cl)=C(NCCCO)C(=O)c2ccccc21	none
CCOC(=O)CNNC(=O)Nc1ccc(Cl)c(Cl)c1	Measles CPE 21 (no result: PTPN22 act, LYP inh 2)
Cc1cccc(/C=C2\CCC(=C3SCCCS3)C2=O)c1	none
COC(=O)Cn1cnc2c1c(=O)n(C)c(=O)n2C	none
N#CCOc1nc(N2CCCC2)nc(N2CCCC2)n1	none
CC(C)c1ccc(S(=O)(=O)/N=C2/C=C(Sc3ncn[nH]3)C(=O)c3ccccc32)cc1	none (no result: PTPN22 act, LYP inh 2)
CCc1ccc(C2CC(=O)N3CN(c4ccccc4)CSC3=C2C#N)cc1 (stereo not given)	none

High-throughput results: PubChem BioAssay, several laboratories
